Paper PMC8222333, “AsCas12a ultra nuclease facilitates the rapid generation of therapeutic cell medicines”

Assays:
Assay in all cases: Spec-seq (native PAGE EMSA with sequencing of bound and unbound); 25 mM Tris-HCl pH 7.4, 150 mM KCl, 5 mM MgCl2, 10% glycerol, 1 mM DTT, 40 ng/uL salmon sperm DNA; 400 nM Cas12a, 480 nM crRNA, 50 nM library, 37 C 1 h; native PAGE at room temperature; high values mean tight binding
Conditions in all cases: protein: recombinant
[1] = target: dAsCas12a S542R (Acidaminococcus sp., UniProt U2UMQ6 1-1307, S542R;D908A;E993A;D1235A)
[2] = target: d-enCas12a (Acidaminococcus sp., UniProt U2UMQ6 1-1307, E174R;S542R;K548R;D908A;E993A;D1235A)
[3] = target: d-enCas12a-Ultra (Acidaminococcus sp., UniProt U2UMQ6 1-1307, E174R;S542R;K548R;M537R;F870L;D908A;E993A;D1235A)
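Further: relative affinity from the bound to unbound sequence frequency ratio in Spec-seq.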

Binder | binding signal [1] | binding signal [2] | binding signal [3]
TAAG (dsDNA) DNA 1: GCTATCTAGTGCTCAGTACGCACTGTAAGAGGAAACTTCTGGCAGGACCAGGTCATGAGATCGGAAGAGCACACGTCTGAACTCCAGTCA DNA 2: TGACTGGAGTTCAGACGTGTGCTCTTCCGATCTCATGACCTGGTCCTGCCAGAAGTTTCCTCTTACAGTGCGTACTGAGCACTAGATAGC RNA: AAUUUCUACUCUUGUAGAUAGGAAACUUCUGGCAGGACC | -8.68 lnKA | -5.56 lnKA | -3.25 lnKA
TAGG (dsDNA) DNA 1: GCTATCTAGTGCTCAGTACGCACTGTAGGAGGAAACTTCTGGCAGGACCAGGTCATGAGATCGGAAGAGCACACGTCTGAACTCCAGTCA DNA 2: TGACTGGAGTTCAGACGTGTGCTCTTCCGATCTCATGACCTGGTCCTGCCAGAAGTTTCCTCCTACAGTGCGTACTGAGCACTAGATAGC RNA: AAUUUCUACUCUUGUAGAUAGGAAACUUCUGGCAGGACC | -8.66 lnKA | -5.6 lnKA | -3.37 lnKA
TAAT (dsDNA) DNA 1: GCTATCTAGTGCTCAGTACGCACTGTAATAGGAAACTTCTGGCAGGACCAGGTCATGAGATCGGAAGAGCACACGTCTGAACTCCAGTCA DNA 2: TGACTGGAGTTCAGACGTGTGCTCTTCCGATCTCATGACCTGGTCCTGCCAGAAGTTTCCTATTACAGTGCGTACTGAGCACTAGATAGC RNA: AAUUUCUACUCUUGUAGAUAGGAAACUUCUGGCAGGACC | -8.37 lnKA | -5.67 lnKA | -3.27 lnKA
TACA (dsDNA) DNA 1: GCTATCTAGTGCTCAGTACGCACTGTACAAGGAAACTTCTGGCAGGACCAGGTCATGAGATCGGAAGAGCACACGTCTGAACTCCAGTCA DNA 2: TGACTGGAGTTCAGACGTGTGCTCTTCCGATCTCATGACCTGGTCCTGCCAGAAGTTTCCTTGTACAGTGCGTACTGAGCACTAGATAGC RNA: AAUUUCUACUCUUGUAGAUAGGAAACUUCUGGCAGGACC | -7.41 lnKA | -1.33 lnKA | -0.355 lnKA
TACC (dsDNA) DNA 1: GCTATCTAGTGCTCAGTACGCACTGTACCAGGAAACTTCTGGCAGGACCAGGTCATGAGATCGGAAGAGCACACGTCTGAACTCCAGTCA DNA 2: TGACTGGAGTTCAGACGTGTGCTCTTCCGATCTCATGACCTGGTCCTGCCAGAAGTTTCCTGGTACAGTGCGTACTGAGCACTAGATAGC RNA: AAUUUCUACUCUUGUAGAUAGGAAACUUCUGGCAGGACC | -7.06 lnKA | -1.02 lnKA | -0.362 lnKA
TCAG (dsDNA) DNA 1: GCTATCTAGTGCTCAGTACGCACTGTCAGAGGAAACTTCTGGCAGGACCAGGTCATGAGATCGGAAGAGCACACGTCTGAACTCCAGTCA DNA 2: TGACTGGAGTTCAGACGTGTGCTCTTCCGATCTCATGACCTGGTCCTGCCAGAAGTTTCCTCTGACAGTGCGTACTGAGCACTAGATAGC RNA: AAUUUCUACUCUUGUAGAUAGGAAACUUCUGGCAGGACC | -7.87 lnKA | -5.78 lnKA | -3.45 lnKA
TAGT (dsDNA) DNA 1: GCTATCTAGTGCTCAGTACGCACTGTAGTAGGAAACTTCTGGCAGGACCAGGTCATGAGATCGGAAGAGCACACGTCTGAACTCCAGTCA DNA 2: TGACTGGAGTTCAGACGTGTGCTCTTCCGATCTCATGACCTGGTCCTGCCAGAAGTTTCCTACTACAGTGCGTACTGAGCACTAGATAGC RNA: AAUUUCUACUCUUGUAGAUAGGAAACUUCUGGCAGGACC | -8.48 lnKA | -5.67 lnKA | -3.31 lnKA
TACG (dsDNA) DNA 1: GCTATCTAGTGCTCAGTACGCACTGTACGAGGAAACTTCTGGCAGGACCAGGTCATGAGATCGGAAGAGCACACGTCTGAACTCCAGTCA DNA 2: TGACTGGAGTTCAGACGTGTGCTCTTCCGATCTCATGACCTGGTCCTGCCAGAAGTTTCCTCGTACAGTGCGTACTGAGCACTAGATAGC RNA: AAUUUCUACUCUUGUAGAUAGGAAACUUCUGGCAGGACC | -7.71 lnKA | -3.12 lnKA | -0.852 lnKA
TAGC (dsDNA) DNA 1: GCTATCTAGTGCTCAGTACGCACTGTAGCAGGAAACTTCTGGCAGGACCAGGTCATGAGATCGGAAGAGCACACGTCTGAACTCCAGTCA DNA 2: TGACTGGAGTTCAGACGTGTGCTCTTCCGATCTCATGACCTGGTCCTGCCAGAAGTTTCCTGCTACAGTGCGTACTGAGCACTAGATAGC RNA: AAUUUCUACUCUUGUAGAUAGGAAACUUCUGGCAGGACC | -8.4 lnKA | -5.51 lnKA | -3.07 lnKA
